Results from PubChem BioAssay (NCATS).
Records with an inconclusive call do not appear. Active and inactive are the calls of the source. Calls come from the whole dose curve; as a rule, active = well fitted inhibition curve with a large enough effect; inconclusive = small, poorly fitted or top-dose-only effect; inactive = no such curve, though single readings can be large or run the other way.

Target: Protein phosphatase 1D (Homo sapiens) (UniProt O15297)
Experiment: RapidFire Mass Spectrometry qHTS Assay for Modulators of WT P53-Induced Phosphatase 1 (WIP1) (AID 1347424)
Conditions: WIP1 dephosphorylation of phosphopeptide, RapidFire MS; series mostly up to 63 µM; activity change, negative = inhibition: at the top concentration
Description: Assay Provider (PI): Nathan Coussens Ph. D.
National Center for Advancing Translational Sciences (NCATS), Rockville, MD
National Institute of Health (NIH), Bethesda, Maryland
WT P53-Induced Phosphatase 1 (WIP1) is a member of the magnesium-dependent serine/threonine protein phosphatase (PPM) family and is induced by P53 in response to DNA damage. In several human cancers, the WIP1 protein is overexpressed, which is generally associated with a worse prognosis. Although WIP1 is an attractive therapeutic target, no potent, selective, and bioactive small-molecule modulator with favorable pharmacokinetics has been reported. Phosphatase enzymes are among the most challenging targets for small molecules because of the difficulty of achieving both modulator selectivity and bioavailability. Another major obstacle has been the availability of robust and physiologically relevant phosphatase assays that are suitable for high-throughput screening.
Here, we describe two orthogonal biochemical WIP1 activity assays that utilize phosphopeptides from native WIP1 substrates. We optimized a RapidFire MS assay to quantify the enzymatically dephosphorylated peptide reaction product in a 384-well format. Additionally, a redshifted Rhodamine-PBP fluorescence assay was optimized in a 1,536-well format to enable real-time WIP1 activity measurements through the detection of the orthogonal reaction product, Pi. We validated these two optimized assays by quantitative high-throughput screening against the National Center for Advancing Translational Sciences (NCATS) Pharmaceutical Collection and used secondary assays to confirm and evaluate inhibitors identified in the primary screen.
SEQUENCE No. (e.g., 1, 2, 3, etc.); […] (e.g., Cells, Incubation, Reagent, etc.); VALUE; DESCRIPTION
1; Reagent; 50 uL; dispensed assay buffer: 0.1% formic acid in water (10 uL : 40 uL) solution in column 1
3; Library Compounds; 63 nL; library compounds in DMSO, columns 3-24
4; Control Compounds; 63 nL; DMSO in wells I-P, columns 1-2, GSK830371 (10 uM, final) in wells A-H, column 2
5; Time; 1 hr; incubation
6; Substrate; 2 uL; VEPPL-pS-QETFS (10 uM) in assay buffer, column 2-24
7; Time; 5 min; incubation
8; Reagent; 2 uL; 0.5% formic acid in water, columns 2-24
9; Reagent; 38 uL; VEPPL-S-QETF*S in 0.1% formic acid, columns 2-24
10; Detection; mass spec; RapidFire mass spectrometry
NOTES (numbers refer to sequence above)
1, 2, 6; dispensed reagent in White Nunc 384-well PP microplates (264573); assay buffer: 50 mM Tris-HCl pH 7.5, 30 mM MgCl2, 1 mM TCEP, 0.1 mM EGTA, 75 ug/mL BSA.
2, 6, 8, 9; Dispensed with BioRaptr (Beckman Coulter)
2, 6, 9; Final concentrations: 10 nM WIP1; 2 uM VEPPL-pS-QETFS; 1 uM VEFFL-S-QETF*S
3 & 4; Kalypsys Pintool transfer (Wako USA), Tip wash sequence: water, DMSO, methanol, 20 sec vacuum dry.
5 & 7; incubation at room temperature
10; RapidFire mass spectrometry read using the Agilent RapidFire 360 (Clausse, 2019)
Clausse V, et al. Physiologically relevant orthogonal assay for the discovery of small-molecule modulators of WIP1 […] in high-throughput screens. J Biol Chem. 2019, 294(46): 17654-17668. doi:10.1074/jbc.RA119.010201

Sequence of Protein phosphatase 1D (Homo sapiens) (O15297 whole entry, looked up): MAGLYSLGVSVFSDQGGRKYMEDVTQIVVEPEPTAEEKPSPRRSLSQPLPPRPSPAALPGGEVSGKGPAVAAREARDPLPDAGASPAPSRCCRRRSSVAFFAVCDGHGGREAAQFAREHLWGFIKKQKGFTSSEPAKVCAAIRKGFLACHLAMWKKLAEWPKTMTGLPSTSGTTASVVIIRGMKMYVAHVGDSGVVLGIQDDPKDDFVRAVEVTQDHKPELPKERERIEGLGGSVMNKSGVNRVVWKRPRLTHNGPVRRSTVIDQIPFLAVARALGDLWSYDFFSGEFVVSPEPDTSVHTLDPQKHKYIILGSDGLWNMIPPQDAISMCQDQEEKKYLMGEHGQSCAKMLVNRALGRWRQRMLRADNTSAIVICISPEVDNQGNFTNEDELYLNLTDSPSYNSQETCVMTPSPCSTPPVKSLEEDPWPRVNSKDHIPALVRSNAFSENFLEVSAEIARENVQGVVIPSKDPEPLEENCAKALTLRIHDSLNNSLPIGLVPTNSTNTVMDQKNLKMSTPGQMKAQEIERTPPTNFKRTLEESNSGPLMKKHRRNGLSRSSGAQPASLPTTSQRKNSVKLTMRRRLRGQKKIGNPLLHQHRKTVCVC

Question: How did the “activity change, negative = inhibition” value turn out when `C[C@H]1C[C@H]2[C@@H]3CCC4=CC(=O)C=C[C@]4(C)[C@@]3(Cl)[C@@H](O)C[C@]2(C)[C@@]1(O)C(=O)CO` was run?
Answer: -0.772% (inactive)

Question: Which “activity change, negative = inhibition” value does the source give for `CN1CCN(CCCN2c3ccccc3Sc3ccc(S(=O)(=O)N(C)C)cc32)CC1` here?
Answer: 36.3% (inactive)

Question: Which “activity change, negative = inhibition” value does the source give for `CC(=O)OCC(=O)[C@@]1(OC(C)=O)[C@@H](C)C[C@H]2[C@@H]3C[C@H](F)C4=CC(=O)C=C[C@]4(C)[C@@]3(F)[C@@H](O)C[C@@]21C` here?
Answer: 9.63% (inactive)

Question: For `Nc1ccc(/C=C/c2ccc(N)cc2S(=O)(=O)O)c(S(=O)(=O)O)c1`, which activity change, negative = inhibition is on record?
Answer: -4.22% [at 0.505 µM] (inactive)

Question: How did the “activity change, negative = inhibition” value turn out when `CC(C)(C)CC(C)(C)c1ccc(OCCOCC[N+](C)(C)Cc2ccccc2)cc1` was run?
Answer: 43.5% (inactive)

Question: With `c1ccc(CNCCNCc2ccccc2)cc1` as the compound, how does the “activity change, negative = inhibition” value read?
Answer: 6.82% (inactive)

Question: `CC1=C(C(=O)O)N2C(=O)[C@@H](NC(=O)[C@H](N)c3ccc(O)cc3)[C@H]2SC1` was tested. Which “activity change, negative = inhibition” value did it give?
Answer: -9.74% (inactive)

Question: For `C=C1C[C@H]2[C@@H]3C=C(C)C4=CC(=O)CC[C@]4(C)[C@H]3CC[C@]2(C)[C@@]1(OC(C)=O)C(C)=O`, which “activity change, negative = inhibition” value is on record?
Answer: 6.68% (inactive)

Question: With `CC(Cc1cccc(C(F)(F)F)c1)NCCOC(=O)c1ccccc1` (stereo not given) as the compound, how does the “activity change, negative = inhibition” value read?
Answer: 26.5% (inactive)

Question: How did the “activity change, negative = inhibition” value turn out when `Cc1c(C)n(CCN(C)C)c2ccc(C(=O)OCCN(C)C)cc12` was run?
Answer: -17.3% (inactive)

Question: With `NC[C@H]1O[C@H](O[C@H]2[C@H](O)[C@@H](O[C@H]3O[C@H](CO)[C@@H](O)[C@H](N)[C@H]3O)[C@H](N)C[C@@H]2N)[C@H](N)[C@@H](O)[C@@H]1O` as the compound, how does the “activity change, negative = inhibition” value read?
Answer: -7.53% [at 26.6 µM] (inactive)

Question: How did the “activity change, negative = inhibition” value turn out when `O=C(CCCN1CCC(O)(c2ccc(Br)cc2)CC1)c1ccc(F)cc1` was run?
Answer: 9.34% (inactive)

Question: `CCCCCCC[N+](CC)(CC)CCCCc1ccc(Cl)cc1` was tested. Which “activity change, negative = inhibition” value did it give?
Answer: 25.5% (inactive)

Question: Which “activity change, negative = inhibition” value does the source give for `COc1ccc(CN2CCN(C(c3ccc(F)cc3)c3ccc(F)cc3)CC2)c(OC)c1OC` here?
Answer: 51.1% (inactive)

Question: For `O=C1[C@H]2CCCC[C@H]2C(=O)N1CCCCN1CCN(c2nsc3ccccc23)CC1`, which “activity change, negative = inhibition” value is on record?
Answer: -4.68% (inactive)

Question: For `CC(=O)Oc1ccc(C(c2ccc(OC(C)=O)cc2)c2ccccn2)cc1`, which “activity change, negative = inhibition” value is on record?
Answer: 5.41% (inactive)

Question: `Oc1c(I)cc(Cl)c2cccnc12` was tested. Which “activity change, negative = inhibition” value did it give?
Answer: -3.51% (inactive)

Question: Which “activity change, negative = inhibition” value does the source give for `Nc1ccn([C@@H]2O[C@H](CO)[C@@H](O)C2(F)F)c(=O)n1` here?
Answer: 11.6% (inactive)

Question: With `O=C1OCCN1/N=C/c1ccc([N+](=O)[O-])o1` as the compound, how does the “activity change, negative = inhibition” value read?
Answer: -1.55% (inactive)

Question: For `NCCc1ccn[nH]1`, which “activity change, negative = inhibition” value is on record?
Answer: 0.293% (inactive)

Question: With `CCCCCCCCCCCCCCCC[N+](C)(C)CCN(Cc1ccc(OC)cc1)c1ncccn1` as the compound, how does the “activity change, negative = inhibition” value read?
Answer: 30.6% (inactive)

Question: How did the “activity change, negative = inhibition” value turn out when `CC(=O)O[C@]1(C(C)=O)CC[C@H]2[C@@H]3C[C@H](C)C4=CC(=O)CC[C@]4(C)[C@H]3CC[C@@]21C` was run?
Answer: 7.84% (inactive)

Question: How did the “activity change, negative = inhibition” value turn out when `CN=C(NC#N)NCCSCc1csc(N=C(N)N)n1` was run?
Answer: 1.03% (inactive)

Question: For `CCOC(=O)[C@H](CCc1ccccc1)N[C@@H](C)C(=O)N1Cc2ccccc2C[C@H]1C(=O)O`, which “activity change, negative = inhibition” value is on record?
Answer: -2.47% (inactive)

Question: For `C[C@H](CCC(=O)O)[C@H]1CC[C@H]2[C@@H]3C(=O)C[C@@H]4CC(=O)CC[C@]4(C)[C@H]3CC(=O)[C@]12C`, which “activity change, negative = inhibition” value is on record?
Answer: 2.95% (inactive)

Question: For `CC(=O)c1ccc2c(c1)N(CCCN1CCC(CCO)CC1)c1ccccc1S2`, which “activity change, negative = inhibition” value is on record?
Answer: 12.5% (inactive)

Question: `C[C@]12CC[C@@H]3c4ccc(O)cc4CC[C@H]3[C@@H]1C[C@@H](O)[C@@H]2O` was tested. Which “activity change, negative = inhibition” value did it give?
Answer: -5.18% (inactive)

Question: Which “activity change, negative = inhibition” value does the source give for `OCc1ccccc1O` here?
Answer: -2.27% (inactive)

Question: How did the “activity change, negative = inhibition” value turn out when `CCCC(=O)O[C@]1(C(=O)CO)CC[C@H]2[C@@H]3CCC4=CC(=O)CC[C@]4(C)[C@H]3[C@@H](O)C[C@@]21C` was run?
Answer: 13.4% (inactive)

Question: How did the activity change, negative = inhibition turn out when `CCn1cc(C(=O)O)c(=O)c2cnc(N3CCCC3)nc21` was run?
Answer: -0.783% [at 12.6 µM] (inactive)

Question: For `NCCC(O)(P(=O)(O)O)P(=O)(O)O`, which “activity change, negative = inhibition” value is on record?
Answer: 10.2% (inactive)

Question: Which “activity change, negative = inhibition” value does the source give for `COC(=O)C1=C(C)NC(C)=C(C(=O)O[C@@H]2CCCN(Cc3ccccc3)C2)[C@@H]1c1cccc([N+](=O)[O-])c1` here?
Answer: -19.9% (inactive)

Question: For `CCN(CC)C(=O)N1CCN(C)CC1`, which “activity change, negative = inhibition” value is on record?
Answer: -0.393% (inactive)

Question: For `O=C1OC(c2ccc(O)cc2)(c2ccc(O)cc2)c2ccccc21`, which “activity change, negative = inhibition” value is on record?
Answer: -20.7% (inactive)

Question: Which “activity change, negative = inhibition” value does the source give for `N[C@H](Cc1c[nH]c2ccccc12)C(=O)O` here?
Answer: -4.03% (inactive)

Question: `Cc1ncc(CSSCc2cnc(C)c(O)c2CO)c(CO)c1O` was tested. Which “activity change, negative = inhibition” value did it give?
Answer: 1.85% (inactive)

Question: For `NC(=NCCCCCCN=C(N)/N=C(\N)Nc1ccc(Cl)cc1)/N=C(\N)Nc1ccc(Cl)cc1`, which “activity change, negative = inhibition” value is on record?
Answer: 78.7% (inactive)

Question: How did the “activity change, negative = inhibition” value turn out when `CCOC(=O)OC(C)OC1=C(C(=O)Nc2ccccn2)N(C)S(=O)(=O)c2ccccc21` (stereo not given) was run?
Answer: 6.6% (inactive)

Question: With `CC(C)N=C(N)/N=C(\N)Nc1ccc(Cl)cc1` as the compound, how does the “activity change, negative = inhibition” value read?
Answer: 15% (inactive)

Question: `CC(C)(CO)[C@@H](O)C(=O)NCCCO` was tested. Which “activity change, negative = inhibition” value did it give?
Answer: 5.1% (inactive)
